We go through 16 molecules from PMC5540273 (PLoS ONE, 2017).

Test systems include AURKA; AURKB; AURKC; AXL; BLK; BMPR1A; BMPR1B; BMPR2.
Common to all, as to conditions: concentration: 1 μM,replicates: in singlicate; n = 1
For another assay, the system named is T1, ASK2.
T1 construct: gene MAP3K6

The subject of a further assay is T2, BIKE.
T2 construct: gene BMP2K
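Also: KINOMEscan kinase panel screen.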

In the case of `CN(c1ccc2c(c1)nc(NCc1ccc(F)cc1)n2C)c1ccnc(Nc2ccc(CS(C)(=O)=O)cc2)n1.Cl` [GW813244], the “%Inh” value is on record as 0% in the assay with ASK2; 77% in the assay with AURKA; 70% in the assay on AURKB; 67% with AURKC; 68% in the assay with AXL; 33% in the assay with BIKE. The “%Inh” value with BLK is listed as 57%; with BMPR1A it was 16%; in the assay on BMPR1B, 0%; in the assay on BMPR2, 10%.

On to `C[C@@H]1CNc2c(sc3ccc4nc(-c5ccncc5)ccc4c23)C(=O)N1`, for which the “%Inh” value in the assay on ASK2 is given as 0%; with AURKA, 0%; in the assay with AURKB, 17%; with AURKC, 9%; in the assay with AXL, 81%; in the assay with BIKE, 19%. Besides, the “%Inh” value in the assay with BLK amounted to 0%; with BMPR1A, 12%; with BMPR1B it was 7%; with BMPR2, 0%.

As for `CCn1c(-c2nonc2N)nc2cncc(Br)c21` [SB-738004], the “%Inh” value in the assay with ASK2 amounted to 0%; in the assay with AURKA it was 14%; in the assay with AURKB, 17%; in the assay with AURKC, 0%; with AXL it was 22%; with BIKE, 23%. For the same molecule, the “%Inh” value with BLK is listed as 0%; in the assay with BMPR1A, 0%; with BMPR1B it was 17%; in the assay with BMPR2, 58%.

In the case of `Cc1n[nH]c2cc(Nc3ccnc(Nc4cccc(CN5CCOCC5)c4)n3)ccc12` [GW682569], the “%Inh” value worked out at 0% in the assay with ASK2; 98.9% in the assay with AURKA; 55% in the assay with AURKB; 93.5% in the assay on AURKC; 35% in the assay on AXL; 98.1% in the assay on BIKE. Also, the “%Inh” value with BLK was determined as 0%; in the assay on BMPR1A, 0%; in the assay on BMPR1B, 87%; in the assay on BMPR2, 6%.

As for `Cn1ccc2ncnc(Oc3ccc(NC(=O)Nc4cccc(C(F)(F)F)c4)c(F)c3)c21`, the “%Inh” value with ASK2 is reported as 0%; in the assay with AURKA, 5%; with AURKB it was 88%; in the assay with AURKC, 65%; in the assay on AXL, 87%; in the assay with BIKE, 18%. Moreover, the “%Inh” value in the assay with BLK is 22%; in the assay on BMPR1A, 0%; in the assay on BMPR1B it was 0%; in the assay with BMPR2 it was 0%.

Take `O=C(Nc1ccccc1)c1cccc(Oc2ccc3nccn3n2)c1`: the “%Inh” value in the assay with ASK2 was 3%; in the assay with AURKA it was 0%; in the assay on AURKB it was 4%; in the assay on AURKC it was 28%; in the assay with AXL it was 0%; in the assay on BIKE, 5%. Further, the “%Inh” value in the assay on BLK is given as 9%; in the assay with BMPR1A, 0%; with BMPR1B, 14%; in the assay with BMPR2, 22%.

Take `C[C@@H](Oc1cc(-n2cnc3cc(-c4cnn(C)c4)ccc32)sc1C(N)=O)c1ccccc1Cl` [GSK580432]: the “%Inh” value in the assay with ASK2 amounted to 15%; in the assay on AURKA it was 38%; in the assay with AURKB it was 90.6%; with AURKC, 100%; in the assay on AXL, 97.4%; with BIKE it was 100%. In addition, the “%Inh” value with BLK turned out to be 89%; in the assay on BMPR1A, 19%; in the assay with BMPR1B, 0%; in the assay with BMPR2, 0%.

Take `CC(=O)Nc1nc2cnc(Nc3cc(NC(=O)c4cccc(CC(C)(C)C#N)c4)ccc3C)nc2s1`: the “%Inh” value stood at 0% in the assay on ASK2; 11% in the assay with AURKA; 3% with AURKB; 0% with AURKC; 20% with AXL; 0% in the assay with BIKE. The “%Inh” value in the assay with BLK worked out at 32%; in the assay on BMPR1A, 0%; in the assay on BMPR1B, 2%; in the assay with BMPR2, 0%.

In the case of `COc1cc(Nc2nccc(N3CCC(NC(=O)c4cccc(C#N)c4)C3)n2)cc(OC)c1OC` (stereo not shown) [GSK1379751], the “%Inh” value in the assay on ASK2 was 0%; in the assay on AURKA, 68%; with AURKB, 36%; in the assay with AURKC, 56%; in the assay on AXL, 22%; with BIKE, 90%. Moreover, the “%Inh” value in the assay on BLK was 0%; in the assay on BMPR1A it was 0%; with BMPR1B it was 2%; in the assay with BMPR2 it was 11%.

In the case of `CC(C)c1nc(-c2cccc(NS(=O)(=O)c3ccccc3)c2)c(-c2ccnc(Nc3ccc4c(c3)CN(C)CC4)n2)s1` [GSK1649598], the “%Inh” value in the assay on ASK2 worked out at 4%; in the assay on AURKA, 23%; in the assay with AURKB, 52%; in the assay with AURKC it was 55%; with AXL, 68%; with BIKE, 0%. The “%Inh” value is listed as 99.6% with BLK, 81% in the assay with BMPR1A, 99.9% in the assay with BMPR1B and 9% in the assay with BMPR2.

In the case of `COC(=O)c1cccc(NC(=O)NC2CCN(c3ccnc(Nc4cc(OC)c(OC)c(OC)c4)n3)C2)c1` (stereo not shown) [GSK1379767], the “%Inh” value with ASK2 stood at 0%; in the assay with AURKA, 72%; in the assay on AURKB, 39%; in the assay with AURKC, 73%; with AXL, 0%; with BIKE it was 60%. The “%Inh” value in the assay on BLK amounted to 0%; in the assay with BMPR1A, 11%; in the assay with BMPR1B, 0%; in the assay with BMPR2, 26%.

`Cn1ccc2ncnc(Oc3ccc(NC(=O)Nc4cc(C(C)(C)C)on4)c(Cl)c3)c21`: the “%Inh” value amounted to 0% with ASK2; 6% with AURKA; 88% with AURKB; 15% in the assay on AURKC; 97.2% in the assay on AXL; 0% with BIKE. The “%Inh” value in the assay with BLK came to 87%; in the assay on BMPR1A, 7%; in the assay on BMPR1B, 16%; in the assay with BMPR2 it was 5%.

Turning to `CC(=O)c1c(-c2ccncc2)[nH]c(-c2ccncc2)c1C` [GW493036], the “%Inh” value came to 0% in the assay on ASK2; 0% in the assay with AURKA; 16% with AURKB; 5% with AURKC; 17% with AXL; 23% in the assay with BIKE. Besides, the “%Inh” value turned out to be 38% in the assay on BLK, 0% in the assay on BMPR1A, 0% with BMPR1B and 24% with BMPR2.

Turning to `CCNCC(Cc1ccccc1)NC(=O)c1cc(Br)c(-c2ccnc3[nH]ccc23)s1.Cl.Cl` (stereo not shown) [GSK1383280], the “%Inh” value in the assay on ASK2 was found to be 0%; in the assay with AURKA, 96.2%; in the assay with AURKB it was 93.6%; in the assay on AURKC it was 86%; with AXL, 63%; with BIKE, 79%. Moreover, the “%Inh” value with BLK, in the assay with BMPR1A, with BMPR1B and in the assay with BMPR2 was 0% in each case.

`CN1CCN(CCCNc2nccc(-c3c(-c4ccc(F)cc4)nn4cc(C(N)=O)ccc34)n2)CC1` [GW622475]: the “%Inh” value in the assay on ASK2 stood at 0%; in the assay with AURKA, 20%; in the assay with AURKB, 5%; in the assay on AURKC, 10%; in the assay with AXL, 17%; in the assay on BIKE, 26%. Also, the “%Inh” value in the assay with BLK is reported as 56%; in the assay on BMPR1A, 0%; in the assay on BMPR1B, 37%; in the assay with BMPR2, 0%.

For `COc1cc2nccc(Nc3ccc(Oc4ccccc4)cc3)c2cc1OC.Cl` [GI261656], the “%Inh” value with ASK2 stood at 0%; in the assay with AURKA, 22%; with AURKB it was 17%; in the assay on AURKC it was 0%; in the assay on AXL, 10%; in the assay with BIKE it was 6%. Moreover, the “%Inh” value with BLK is 99.2%; in the assay with BMPR1A, 0%; in the assay on BMPR1B, 0%; in the assay on BMPR2, 7%.
